N370S GC mod: inhibitors or activators of N370S glucocerebrosidase for Gaucher disease | N370S GC spleen homogenate, 4MU-glucoside fluorescence | AID 2101 | hit rate 0.092% among 330,000 | Potency, µM (highest dose often 59.4 µM), for the others: top-dose activity change, negative = inhibition, hits mostly inhibitors;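 note: potency is the fitted concentration of half-maximal effect; 0% = full enzyme activity and -100% = no enzyme basal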
TCR act: activates T cell receptor signaling; 330,000 tested, under 10 active; AID 504894; primary human leukocytes, anti-CD3, IL-2 HTRF, 48 h; Potency, µM (top dose mostly 9.22 µM), inactives show at the highest dose activation of IL-2 secretion, most hits filed as activators; note: % of control where 0% means no effect
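Using a-CD3 beads without co-stimulation, primary human leukocytes were exposed to compounds for 48 hr. An HTRF IL-2 kit measured the cytokine, with europium-to-d2 energy transfer producing emission at 665nm upon 320nm excitation.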
p53 reactivation: re-activators of mutant p53 | H1299 p53-A138V BP100-luciferase reporter, luminescence, 24 h | Potency, µM (doses to about 92.2 µM), for the others: at the highest dose activity change, positive = activation, usual class: activators | hit rate 0.063% among 320,000; note: potency is the fitted concentration of half-maximal effect; % of control where 0% means no effect; nearly all actives have a fitted effect of over 45% in size
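p53-null H1299 cells stably carrying temperature-sensitive p53-A138V and a BP100-luciferase reporter were pinned with compounds (4-point, 1:5 series) and held 24 hrs at 37 deg C. Luminescence was read 10 min after detection reagent.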
TSHR antag: antagonists of human thyroid stimulating hormone receptor | TSHR-expressing cells, TSH-stimulated cAMP HTRF, 2 h; active compounds read low | activity change, negative = inhibition, % at 11.5 µM | hit rate 0.2% among 330,000;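 active = activity change below a set negative limit, meaning inhibition stronger than a set level, cut at about -70% in these data; inconclusive = activity change between two set negative limits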; note: % is set by controls: 0 for no effect and ±100 for the full control effect
Target sequence (P16473 whole entry, looked up): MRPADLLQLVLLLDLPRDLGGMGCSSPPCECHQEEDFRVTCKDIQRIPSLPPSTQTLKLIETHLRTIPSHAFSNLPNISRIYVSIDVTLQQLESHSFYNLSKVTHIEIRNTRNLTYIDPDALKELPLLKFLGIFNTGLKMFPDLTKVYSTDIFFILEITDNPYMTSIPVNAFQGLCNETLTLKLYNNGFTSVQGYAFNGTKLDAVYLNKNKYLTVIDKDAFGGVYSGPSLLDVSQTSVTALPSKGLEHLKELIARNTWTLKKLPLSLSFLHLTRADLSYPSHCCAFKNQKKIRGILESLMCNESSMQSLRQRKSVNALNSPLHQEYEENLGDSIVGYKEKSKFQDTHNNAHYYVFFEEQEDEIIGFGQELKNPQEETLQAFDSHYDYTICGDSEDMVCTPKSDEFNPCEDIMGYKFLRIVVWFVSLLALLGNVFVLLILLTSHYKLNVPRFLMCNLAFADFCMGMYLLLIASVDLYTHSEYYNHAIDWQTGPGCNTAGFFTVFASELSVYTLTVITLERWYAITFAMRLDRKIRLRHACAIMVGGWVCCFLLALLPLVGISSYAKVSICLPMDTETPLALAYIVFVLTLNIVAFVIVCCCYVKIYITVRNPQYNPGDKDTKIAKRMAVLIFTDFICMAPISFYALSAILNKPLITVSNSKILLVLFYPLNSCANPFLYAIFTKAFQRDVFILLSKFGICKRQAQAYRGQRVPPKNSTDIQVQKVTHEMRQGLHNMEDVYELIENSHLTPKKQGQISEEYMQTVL
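Read-out is FRET at 665 nm (cryptate excitation 337 nm) from a cryptate-tagged anti-cAMP antibody, competed by cell cAMP against cAMP-d2. Compounds are tested on freshly harvested TSHR cells challenged with 4nM TSH (EC80) for 2 hours at 37 deg C.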
GLS inhibitor: inhibitors of human glutaminase (GLS); O94925; GLS enzymatic activity, qHTS titration; Potency, µM (top dose mostly 45.5 µM), inactives show at the highest dose activity change, negative = inhibition, most hits filed as inhibitors; hit rate 0.21% among 410,000; AID 624170; note: potency is the fitted concentration of half-maximal effect; % is set by controls: 0 for no effect and ±100 for the full control effect
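Enzyme dispensed in phosphate buffer (45 mM, pH 8.2, 0.02% Tween-20), compounds pinned in, then 1 mM L-glutamine solution and the glutamate oxidase–HRP–Amplex Red mix added; fluorescence read immediately and again after 30 min at room temperature.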
BRCA1 expr act: activators of BRCA1 expression; MCF7-BRCA1-FFLuc reporter, luminescence, 48 h; response scale: scaled: vehicle 0%, 10 µM genistein 100%; Potency, µM (highest dose often 46.1 µM), without a hit: at the top dose activation, actives largely listed as activators; hit rate 1.1% among 380,000; AID 624202; note: potency is the fitted concentration of half-maximal effect; nearly all actives have a fitted effect of over 80% in size
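MCF7-BRCA1-FFLuc, 2000 cells/well; 2 h attach, 37 °C/5% CO2; compound 48 h; luciferase substrate 15 min; luminescence end-point. Norm. to genistein 10 microM max activation and DMSO; concentration-response curves fitted.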
An asterisk follows results filed as active; ? = inconclusive; · = not tested or not shown; [ ] = another dose, or the depositor's remark. A selection: hits, their analogues and other compounds. The true share with any hit is near 1.4%. Unless noted, calls come from the whole dose curve; as a rule, active = well fitted curve in the direction sought with a large enough effect; inconclusive = small, poorly fitted or top-dose-only effect, or another doubt; inactive = no such curve, though single readings can be large; an effect the other way counts as inactive or inconclusive.

SMILES | N370S GC mod | TCR act | p53 reactivation | TSHR antag | GLS inhibitor | BRCA1 expr act
COC(=O)c1ccc(COc2cccc(C)c2C)cc1 | 2% | -4% | ? | -5 | 2% | 10µM*
O=C1C2=C(C(=O)c3ccccc31)C1O[C@](CCCCN3C(=O)c4ccccc4C3=O)(Cc3c1ccc1ccccc31)O2 | -4%[12.8 µM] | · | · | · | · | ·
COc1ccccc1Cn1c(=S)[nH]c2cc(C(=O)NC(C)C)ccc2c1=O | -6% | -1% | -7% | 5 | 3% | -1%
O=C(N/N=C/c1c[nH]c2ccccc12)c1ccc(O)c(O)c1 | ? | -1% | 8% | 15 | 11µM* | -20%
O=C(Nc1ccc2nc3n(c(=O)c2c1)CCCC3)c1cccc(F)c1 | -14% | 1% | 3% | -3 | 0% | 10µM*
COc1cc(/C=C/C(=O)OCC(=O)c2ccc(OC(F)F)cc2)ccc1O | · | -7%[46.1 µM] | 0% | -13 | 11µM* | -27%
Nc1ccc(O)c2c(=O)cc(-c3ccccc3Cl)oc12 | 13%[89.1 µM] | 0% | 28% | -9 | 7% | 2.8µM*
O=C1/C(=C/c2ccc([N+](=O)[O-])cc2)CCc2ccccc21 | 4% | · | 11µM* | -7 | · | ·
COc1ccc(-c2nn3c(-c4cc(-c5ccccc5)n[nH]4)nnc3s2)cc1 | · | · | · | · | · | -19%
CSCC[C@H](NC(=O)[C@H](Cc1ccccc1)NC[C@@H](NC[C@@H](N)CS)C(C)C)C(=O)O | -5% | · | · | · | · | ·
COc1ccc(C(=O)Nc2nc3ccc(S(C)(=O)=O)cc3s2)cc1 | 1% | 9%[46.1 µM] | 19% | 7 | 5% | 25%
COc1ccc(CC(=O)O/N=C(\N)c2ccc(OC)cc2)cc1 | 15% | -55% | 12% | 2 | -13% | ?
O=C(Nc1ccccn1)C(=O)Nc1ccccn1 | 1% | -3% | 4% | -4 | 2% | ?
CN(C)c1ccc(N=Nc2ccc(S(N)(=O)=O)cc2)cc1 | -15% | 0% | ? | -7 | 1% | 2µM*
Cn1c(N2CCC(C(N)=O)CC2)nc2c1c(=O)n(Cc1ccc(Cl)cc1)c(=O)n2C | -4% | 0% | -7% | -4 | ? | -11%
Cc1nc2cc(NC(=O)NCc3ccco3)ccc2n1C | 3% | -2% | 28% | 15 | 5% | 11µM*
O=C(O)c1ccc(-c2ccccn2)s1 | 20% | 2% | 0% | 1 | 24% | 10µM*
CCCCC(C)/C=C(C)/C=C(\C)C(=O)NC1=CC(O)(/C=C/C=C/C=C/C(=O)NC2=C(O)CCC2=O)C2OC2C1=O (stereo not drawn) | -14% | · | · | · | · | ·
O=C(Nc1ccc2c(c1)C(=O)c1ccccc1-2)c1ccccc1 | · | 2% | · | · | -7% | 2.8µM*
Fc1cccc(Cl)c1Cn1c(-c2cccs2)nc2ccccc21 | · | · | · | · | -13% | ·
CCCCCCCCNc1ccc(/C=C/c2ccnc3ccccc23)cc1 | · | · | · | · | · | -2%
COc1cccc(CC(=O)N2CCc3nc(-c4ccccc4)c4c(c3C2)CO[C@@H](C)C4)c1 | 2%[12.8 µM] | · | · | · | · | ·
CCCOc1ccccc1N1C(=O)CC(N(O)c2ccccc2)C1=O (stereo not drawn) | 9% | -3% | 3% | 27 | 1.1µM* | -20%
C=CCn1c(-c2ccc(OC)cc2)nc2ccccc21 | 30% | 0% | 16% | 9 | 1% | 10µM*
CN(C)c1ccc(N=Cc2cccc3ccccc23)cc1 | · | · | · | · | · | 14%
SMILES | N370S GC mod | TCR act | p53 reactivation | TSHR antag | GLS inhibitor | BRCA1 expr act
CN(C)S(=O)(=O)c1ccc(C(=O)Nc2ccc3ncccc3c2)cc1 | -1% | -1% | -5% | -4 | -4% | 13µM*
CC[N+]1(CC(=O)c2cccs2)CCCCC1 | · | · | · | · | · | -4%
CC(=O)NC(Cc1c(F)c(F)c(F)c(F)c1F)C(=O)NCC(N)C(=O)c1ccccc1 (stereo not drawn) | · | · | · | · | · | -52%
Cc1ccccc1Cn1c(=O)c2c(nc3n2CCCN3Cc2ccccc2)n(C)c1=O | · | 1% | · | · | 11µM* | -39%
CCCSc1nsc(NC(=O)C(c2ccccc2)c2ccccc2)n1 | · | -3% | -9% | -80* | ? | -78%
COc1cccc(NC(=O)Cn2c(=O)n(Cc3ccc(C(=O)NCc4ccc5c(c4)OCO5)cc3)c(=O)c3ccccc32)c1 | · | · | · | · | -20% | 6%
CCOC(=O)c1sc2nc3c(SCCC(=O)O)cc(C(=O)c4cc(OC)ccc4O)cn3c(=O)c2c1C | -19% | -5% | -2% | -14 | 5.6µM* | -4%
COc1cccc(-c2cc(N(C)Cc3ccco3)ncn2)c1 | -14% | · | · | · | · | ·
CCC(Nc1ncnc2ccc(-c3c(C)noc3C)cc12)c1ccccc1 (stereo not drawn) | -6% | · | · | · | · | ·
Cc1ccc2cc(CCNC(=O)c3ccco3)c(=O)[nH]c2c1 | 8% | 10%[46.1 µM] | ? | -1 | 16% | 13µM*
COc1cccc(/C=N/NC(=O)c2cccc(N3CCCC3=O)c2)c1 | -2% | 0% | ? | -9 | 5% | 8.9µM*
O=c1cc(-c2ccccc2)oc2cc(O)c(O)c(O)c12 | ? | 5% | 27% | -18 | 13% | ?
CCCC(=O)O[C@]1(C(=O)CCl)[C@H](C)C[C@@H]2[C@H]3CCC4=CC(=O)C=C[C@]4(C)[C@@]3(F)C(=O)C[C@@]21C | · | · | · | · | 4% | ·
O=C(NC(=S)Nc1ccc2c(c1)OCCO2)c1cccc(Br)c1 | -15% | -1%[46.1 µM] | ? | 1 | 19% | 4µM*
Clc1ccc(Nc2nnc(Cc3ccncc3)c3ccccc23)cc1 | · | · | · | · | -7% | ·
Cc1ccccc1-n1c(C)nnc1SC(C)C(=O)NCc1ccco1 (stereo not drawn) | · | · | · | · | · | 9%
Cc1ccc(/C=C2\CCC(C3CCCC3)C2=O)cc1 (stereo not drawn) | 2% | -4%[46.1 µM] | ? | -4 | 3% | 13µM*
C=C(C)C(=O)Nc1cccc(C2=NOC3(C2)C[C@H](C(N)=O)N(C(=O)COc2ccc(Cl)cc2)C3)c1 (stereo partly drawn) | -3% | 2% | -1% | 3 | 10µM* | 9%
CO[C@H](C(=O)[C@@H](O)[C@@H](C)O)C1Cc2cc3cc(O[C@H]4C[C@@H](O[C@H]5C[C@@H](O)[C@H](O)[C@@H](C)O5)[C@@H](O)[C@@H](C)O4)c(C)c(O)c3c(O)c2C(=O)[C@H]1O[C@H]1C[C@@H](O[C@H]2C[C@@H](O[C@H]3C[C@](C)(O)[C@H](O)[C@@H](C)O3)[C@H](O)[C@@H](C)O2)[C@H](O)[C@@H](C)O1 (stereo partly drawn) | · | · | · | · | -27% | ·
Oc1c(C(Nc2cccnc2)c2ccccc2F)ccc2cccnc12 (stereo not drawn) | · | · | · | · | · | -65%
N#CN=c1snc(-c2ccccc2)n1-c1ccc(Cl)cc1 | · | · | · | · | · | -47%
COc1ccc(Cc2ccccc2C(=O)O)cc1 | · | 2% | · | · | 8% | 7%
C/C(=N\NC(=O)c1cccs1)c1ccc(C(=O)O)s1 | 2% | -3% | ? | 4 | 7% | 14µM*
Nc1ccc(C(=O)Nc2ccc3c(O)cc(S(=O)(=O)O)cc3c2)cc1 | · | -1% | · | · | 6.3µM* | -5%
N#Cc1cc(C#N)c(N2CCN(c3cccc(Cl)n3)CC2)nc1N | 8% | -2% | 4% | -26 | 1% | 8.9µM*
C/C(=N\NC(=O)c1csc(C)c1C)c1ccco1 | -8% | -5%[46.1 µM] | 7.9µM* | -5 | 4% | -2%
